Out of some 400,000 compounds screened, about 13,000 (3.2%) were called active. Inconclusive results (about 18%) are left out. The sample as a whole holds a higher share of actives than the screen did. A number with no mark means an inactive call. The call rests on the fitted dose curve; in most records, active means well fitted cell-killing curve with a large enough effect; inconclusive means small, poorly fitted or top-dose-only effect, or effect the other way; inactive means flat fitted curve, though single readings scatter.
Assay: qHTS assay for MDR1-selective chemotherapeutics: Primary screen using the drug-selected MDR subline cells KB-V1; further: nearly all actives have a fitted effect of over 60% in size
Details: KB-V1 MDR cells viability, CellTiter-Glo, 72 h; series mostly up to 46.1 µM; activity change, negative = cytotoxicity: at the top concentration
Excerpt: A prime difficulty in effectively treating cancer is the development of cellular resistance to multiple structurally unrelated anticancer drugs, a phenomenon known as multidrug resistance (MDR). […] Numerous strategies to overcome P-gp-mediated MDR have been explored, including the design of drugs that evade recognition and efflux, and development of inhibitors to block efflux and restore drug accumulation. […] An alternative approach is to exploit resistance by identifying drugs that target MDR cells over the non-resistant parental cells from which they were selected. […] The development of MDR1-selective agents represents a new strategy for resolving multidrug resistance, as it remains a long-standing clinical challenge for cancer chemotherapy.
Our goal is to identify compounds that selectively kill P-gp-expressing MDR cells. We will identify MDR1-selective compounds by comparing toxicity of compounds in the screening library against parental, drug-naive (KB-3-1) adenocarcinoma cells as well as their drug-selected MDR sub-line (KB-V1). The differential toxicity of compounds against these two cell lines will be used to identify MDR1-selective compounds, whose cytotoxicity is potentiated, rather than diminished, by P-gp expression. This assay will be utilized to conduct a quantitative high-throughput screen (qHTS) in collaboration with the NIH Chemical Genomics Center to identify selective agents, and probe hits arising from the screen will be validated using secondary assays and characterized through a well-established follow-up research program. This screen was run against the entire NCGC library collection of about 400,000 compounds.
NIH Molecular Libraries Probe Production Network [MLPCN]
NIH Chemical Genomics Center [NCGC]
PI: Michael Gottesman, National Cancer Institute, NIH
Briefly, 5 microL of media containing either KB-V1 cells (columns 1-2, 4-48) are dispensed into Greiner white, treated solid-bottom 1536-well assay plates (media-only control is added to column 3). Compounds are then transferred via Kalypsys pin tool equipped with 1536-pin array (10 nL slotted pins, V&P Scientific, San Diego, CA). Following addition of compound, the plates are incubated at 37 degrees C for 72 hours. CellTiter-Glo (2.5 µL/well) is then added, and the plates are read in a ViewLux reader (Perkin-Elmer, clear luminescence filter, 1 second exposure, 1x binning) following a 10 minute incubation. All cells are dispensed in DMEM phenol-red free media containing 10% FBS.
Library plates were screened starting from the lowest and proceeding to the highest concentration. Vehicle-only plates, with DMSO being pin-transferred to columns 5-48, will be inserted uniformly at the beginning and the end of each library in order to monitor and record any shifts in the background, which can be affected by reagent dispensers or loss in enzyme activity over time. Screening data will be corrected, normalized, and concentration-effect relationships will be derived by using publicly-available NCGC, NCATS curve fitting algorithms (http://ncgc.nih.gov/pub/openhts).
On the % scale 0 is the no-effect control and ±100 the full control effect; potency means the concentration at half of the fitted maximal effect.

Structure (SMILES)	activity change, negative = cytotoxicity	Potency
NC(=O)c1c(NC(=O)CSc2nnc(-c3ccco3)n2N)sc2c1CCCC2	-7.89%	–
Cc1nc2ccc(S(=O)(=O)N(CC(=O)Nc3ccc(F)cc3)Cc3ccccc3)cc2s1	6.91%	–
O=C(CN1C(=O)c2cccc3cccc1c23)Nc1ccccc1	-9.9%	–
CC(=O)c1c(C)oc2ccc(NS(=O)(=O)c3ccc(C(=O)O)cc3)cc12	12.6%	–
CCN(CCN(C)C)C(=O)c1ccc2nc(C)c(N(C)C(=O)CCc3ccccc3)n2c1	4.85%	–
O=C(NCc1cccnc1)c1cc(C2CCCN(C(=O)C3CCCCC3)C2)on1 (stereo not drawn)	3.13%	–
CC1(C)CC2CC(C)(CN2c2ncnc3ccc(Br)cc23)C1 (stereo not drawn)	–	2.59 µM (active)
COc1ccc(C(CCN(Cc2ccc(OC)c(OC)c2)C(=O)CCl)c2ccccc2)cc1 (stereo not drawn)	–	20.6 µM (active)
O=C(N/N=C\c1ccc(Br)cc1)c1ccc(Cn2cccn2)o1	–	11.6 µM (active)
CCCCC[C@H](C)N1C[C@@H](COCc2ccccc2)Oc2cc(N3CCC[C@@H]3CO)ccc2S1(=O)=O	13.8%	–
O=C1CCCc2c1[nH]c1ccc(Br)cc21	–	0.517 µM (active)
Cc1cccc(C)c1N1CCN(S(=O)(=O)N2CCOCC2)CC1	–	16.4 µM (active)
CCOc1ccccc1CNS(=O)(=O)c1cc(-c2cc(C)no2)ccc1C	-25.9%	–
COc1cccc(N(CC(=O)NC2CCCC2)C(=O)Cn2nnc(-c3ccc(C)cc3)n2)c1	-0.0355%	–
CCc1nc2c(OCCOc3ccccc3)cccn2c1N(C)C(=O)c1ccccc1F	-2.19%	–
COc1cc(NC(=O)C2=CC(c3ccc(C)cc3)=NS(=O)(=O)N2C)cc(OC)c1OC	8%	–
COc1ccc(Cl)cc1NC(=O)COc1ccc2c(c1)OCO2	23.4%	–
O=C(NCCN1CCOCC1)C1CCN(S(=O)(=O)c2ccccc2)CC1	1.81%	–
Cc1cccc(NC(=O)c2ccc([N+](=O)[O-])o2)c1	–	18.4 µM (active)
COc1cccc(CNc2nc3cc(-c4csc5ccccc45)sc3c(=O)n2C)c1	1.56%	–
CCOc1ccc(S(=O)(=O)N(CC(=O)O)c2ccccc2)cc1	10.4%	–
CC(C)(C)c1ccc(C(=O)C[N+]2(C)CCCc3ccccc32)cc1 (stereo not drawn)	0.231%	–
Cc1ccc(NS(=O)(=O)c2ccc3c(c2)oc(=O)n3C)c(C)c1	-3.35%	–
O=C(c1cnn(-c2ccc(F)cc2)c1-n1cccc1)N1CCN(c2ccc(F)cc2)CC1	–	23.1 µM (active)

Structure (SMILES)	activity change, negative = cytotoxicity	Potency
CCNC(=S)Nc1ccc2c(c1)c(=O)n(C)n2Cc1ccc(Cl)cc1	-0.147%	–
Cc1ccccc1S(=O)(=O)NC(=O)C1(C)CCN1C(=O)Cc1ccc(Cl)cc1Cl (stereo not drawn)	4.1%	–
CCN(CC)S(=O)(=O)c1cccc(NC(=O)c2ccc(S(=O)(=O)N3CCCC3)cc2)c1	-0.979%	–
O=C(Nc1nc2ccc([N+](=O)[O-])cc2s1)c1ccc(S(=O)(=O)N2CCCc3ccccc32)cc1	–	1.03 µM (active)
Cc1nc(C(F)(F)F)ccc1C(=O)N1CCC1(C)C(=O)NS(=O)(=O)c1ccc(F)cc1F (stereo not drawn)	4.73%	–
COc1ccc(-c2cnc3c(c2)C(=O)N([C@H](C)CO)C[C@@H](C)[C@H](CN(C)Cc2ccccc2)O3)cc1	20.4%	–
COc1ccc(COC(=O)NC(C(=O)O)c2ccccc2)cc1 (stereo not drawn)	0.328%	–
COCCOCCn1cnc2ccccc21	-0.954%	–
COc1cc(Cl)c(C)cc1Nc1nnc(-n2nc(C)cc2C)c2ccccc12	-12.2%	–
CCCCOc1ccc(CNC(=O)c2ccc3c(c2)N(C)C(=O)C2CCCCN32)cc1 (stereo not drawn)	11.8%	–
COc1ccc(CCNc2nc(C)cc(C)n2)cc1OC	6.88%	–
Cc1cccc(C(=O)NCCc2nc3ccccc3n2Cc2ccccc2Cl)c1	-0.81%	–
COCCNc1nc(-n2nc(C)cc2C)nc2sc3c(c12)CCCC3	–	9.2 µM (active)
CC(C)c1cc(C(N)=O)c(NC(=O)c2cccc(COc3ccc(Br)cc3)c2)s1	–	20.6 µM (active)
CC(C)[C@H](NC(=O)c1ccccc1F)C(=O)Nc1cccc(S(=O)(=O)N2CCOCC2)c1	-24.2%	–
O=C(CCNS(=O)(=O)c1ccc(Br)cc1)NCC1CCCO1 (stereo not drawn)	-30.8%	–
Cn1c(=O)c2c(nc(NCc3ccccc3)n2CC(N)=O)n(C)c1=O	-8.35%	–
COc1ccc([C@H]2N[C@]3(CCCN(Cc4ccco4)C3=O)[C@H]3C(=O)N(C)C(=O)[C@@H]23)cc1	0%	–
O=[n+]1c2c(n([O-])c3cc(Br)ccc31)CCC2	0%	–
CCn1cc(C(=O)NCc2ccccc2)c(=O)c2cc(S(=O)(=O)N3CCCCC3)ccc21	-5.6%	–
Cc1ccc(-c2ccc(CN3C(C(C)C)C(=O)N(Cc4cn(CCC5OCCCO5)nn4)CCS3(=O)=O)cc2)cc1 (stereo not drawn)	-14.7%	–
CCOc1ncccc1C(=O)Nc1ccc2c(c1)OCCO2	-3.64%	–
COc1ccc(-n2c(-c3ccc(Cl)cc3)n[nH]c2=S)c(OC)c1	4.94%	–
O=C(Nc1cccn(Cc2ccccc2Cl)c1=O)NC1CCCCC1	-3.85%	–

From PubChem BioAssay AID1347076 (National Center for Advancing Translational Sciences (NCATS), 2019)
